Values without a mark were called inactive. Entries that show only a call come without a potency. For some of these results: Potency and affinity values are given separately. Activity calls are given as the source filed them. Unless noted, no rule for the calls is given here.
Assays:
[1] = antimalarial activity against Dd2 strain (AID 2302;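 active = growth inhibition above 50% at the single 2 µM test dose, taken to imply half-maximal potency below 2 µM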); conditions: P. falciparum Dd2 in RBCs, LDH growth readout, 72 h; at 2 µM; hits give high values
[2] = human hepatoma cell viability loss – ATP luminescence, cytotoxicity control for P. falciparum antimalarial project, primary screen (AID 2303;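 active = inhibition above 50%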); conditions: HepG2 viability, 24-48 h, at 10 µM, hits give high values
[3] = molecular target: L-lactate dehydrogenase (Plasmodium falciparum (isolate CDC / Honduras)) (UniProt Q27743); test: PfLDH activity inhibition – cell lysate, 3D7 strain, counter-screen for P. falciparum growth inhibition project (AID 2304); conditions: P. falciparum 3D7 crude extract, LDH APAD/NBT absorbance; at 2 µM; hits give high values
Chain of L-lactate dehydrogenase (Plasmodium falciparum (isolate CDC / Honduras)) (Q27743 whole entry, looked up): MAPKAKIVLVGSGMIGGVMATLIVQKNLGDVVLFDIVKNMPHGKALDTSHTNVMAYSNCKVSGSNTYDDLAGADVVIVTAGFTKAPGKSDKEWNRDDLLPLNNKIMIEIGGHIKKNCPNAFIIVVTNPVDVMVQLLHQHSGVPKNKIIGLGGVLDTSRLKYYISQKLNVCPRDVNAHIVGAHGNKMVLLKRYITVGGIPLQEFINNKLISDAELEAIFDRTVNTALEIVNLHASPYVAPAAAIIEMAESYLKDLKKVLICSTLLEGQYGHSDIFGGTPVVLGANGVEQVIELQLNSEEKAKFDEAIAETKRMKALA

[4] = inhibition of 3D7 malaria parasite growth – strain 3D7 (AID 2306); conditions: P. falciparum 3D7 erythrocytic growth, LDH absorbance, 72 h; at 2 µM; hits give high values
[5] = molecular target: Calcium-dependent protein kinase 1 (Plasmodium falciparum (isolate 3D7)) (UniProt P62344); test: PfCDPK1 kinase inhibitors, biochemical, TCAMS library (AID 1159585; cut-off not given, nearly all actives have IC50 up to about 0.98 µM;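 also: inhibitors leave more ATP so luminescence rises with inhibition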); conditions: recombinant PfCDPK1, Kinase-Glo ATP depletion luminescence
Chain of Calcium-dependent protein kinase 1 (Plasmodium falciparum (isolate 3D7)) (P62344 whole entry, looked up): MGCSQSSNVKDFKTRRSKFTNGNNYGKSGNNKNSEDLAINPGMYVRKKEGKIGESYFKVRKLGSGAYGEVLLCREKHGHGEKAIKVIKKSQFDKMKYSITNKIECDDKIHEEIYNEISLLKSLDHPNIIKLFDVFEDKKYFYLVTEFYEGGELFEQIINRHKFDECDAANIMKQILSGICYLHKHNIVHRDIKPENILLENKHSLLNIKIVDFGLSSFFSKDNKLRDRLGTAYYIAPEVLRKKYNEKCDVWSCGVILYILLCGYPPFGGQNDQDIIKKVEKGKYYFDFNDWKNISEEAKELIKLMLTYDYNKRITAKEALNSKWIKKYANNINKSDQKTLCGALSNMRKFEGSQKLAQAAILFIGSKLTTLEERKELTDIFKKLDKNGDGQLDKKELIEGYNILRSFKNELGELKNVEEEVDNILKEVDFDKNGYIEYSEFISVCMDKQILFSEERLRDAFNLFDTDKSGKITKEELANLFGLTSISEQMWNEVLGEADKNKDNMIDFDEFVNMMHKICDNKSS

[6] = molecular target: Plasmodium falciparum protein kinase 6 (PK6, PF3D7_1337100) (UniProt Q8IDW1); test: PfPK6 kinase inhibitors, biochemical, TCAMS library (AID 1159586); conditions: recombinant PfPK6, Kinase-Glo ATP depletion luminescence
Chain of Plasmodium falciparum protein kinase 6 (PK6, PF3D7_1337100) (Q8IDW1 1-305): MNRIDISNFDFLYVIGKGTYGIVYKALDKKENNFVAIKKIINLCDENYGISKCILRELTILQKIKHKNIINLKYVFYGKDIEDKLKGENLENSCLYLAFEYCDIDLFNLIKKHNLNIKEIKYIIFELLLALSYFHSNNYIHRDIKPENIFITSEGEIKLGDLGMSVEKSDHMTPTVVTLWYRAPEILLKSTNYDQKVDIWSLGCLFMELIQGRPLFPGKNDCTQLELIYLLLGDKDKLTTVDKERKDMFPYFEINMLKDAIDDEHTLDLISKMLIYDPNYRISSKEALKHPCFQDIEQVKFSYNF

[7] = molecular target: Protein kinase 7 (PK7), Plasmodium falciparum 3D7 (PF3D7_0213400) (UniProt Q7YTF7); test: inhibition of Plasmodium PK7 catalytic activity – biochemical, TCAMS antimalarial set, Kinase-Glo luminescence (AID 1159587); conditions: recombinant PfPK7, Kinase-Glo ATP depletion luminescence
Chain of Protein kinase 7 (PK7), Plasmodium falciparum 3D7 (PF3D7_0213400) (Q7YTF7 1-343): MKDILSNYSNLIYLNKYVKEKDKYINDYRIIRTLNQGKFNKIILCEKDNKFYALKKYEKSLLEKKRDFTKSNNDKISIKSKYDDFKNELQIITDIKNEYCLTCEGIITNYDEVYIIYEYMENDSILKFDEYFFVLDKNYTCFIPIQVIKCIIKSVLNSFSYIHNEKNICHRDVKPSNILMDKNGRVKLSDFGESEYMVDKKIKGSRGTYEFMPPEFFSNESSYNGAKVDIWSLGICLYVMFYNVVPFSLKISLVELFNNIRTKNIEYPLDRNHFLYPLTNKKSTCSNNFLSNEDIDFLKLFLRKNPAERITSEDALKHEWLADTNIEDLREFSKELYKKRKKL

[8] = molecular target: Calcium-dependent protein kinase 4 (Plasmodium falciparum (isolate 3D7)) (UniProt Q8IBS5); test: PfCDPK4 kinase inhibitors, biochemical, TCAMS library (AID 1159588; cut-off not given, nearly all actives have IC50 up to about 0.91 µM); conditions: recombinant PfCDPK4, Kinase-Glo ATP depletion luminescence
Chain of Calcium-dependent protein kinase 4 (Plasmodium falciparum (isolate 3D7)) (Q8IBS5 whole entry, looked up): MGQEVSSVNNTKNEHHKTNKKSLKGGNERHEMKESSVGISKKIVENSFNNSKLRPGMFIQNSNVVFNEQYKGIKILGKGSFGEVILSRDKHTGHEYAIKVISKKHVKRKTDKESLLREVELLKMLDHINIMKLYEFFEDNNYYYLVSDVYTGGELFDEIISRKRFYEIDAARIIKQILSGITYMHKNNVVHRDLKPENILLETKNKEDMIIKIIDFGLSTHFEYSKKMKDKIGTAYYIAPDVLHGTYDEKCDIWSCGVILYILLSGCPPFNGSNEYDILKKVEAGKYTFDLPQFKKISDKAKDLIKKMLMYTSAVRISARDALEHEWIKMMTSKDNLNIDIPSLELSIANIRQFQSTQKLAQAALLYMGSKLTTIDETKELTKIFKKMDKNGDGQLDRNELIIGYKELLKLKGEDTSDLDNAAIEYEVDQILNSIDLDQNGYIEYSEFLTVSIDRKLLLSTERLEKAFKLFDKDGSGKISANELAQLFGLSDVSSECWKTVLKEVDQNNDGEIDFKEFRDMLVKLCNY

OC1CCCN(Cc2ccc(-c3ccc(-c4nc5ccc(F)cc5[nH]4)s3)cc2)C1 (stereo not given)
growth inhibition [1]: 99% (active)
inhibition [2]: 40%
inhibition [3]: -5%
growth inhibition [4]: 100% (active)
outcome [5]: inactive
outcome [6]: inactive
outcome [7]: inactive
outcome [8]: inactive

O=C(/C=C/c1ccc(Cl)c(Cl)c1)N1CCC(CN2CCC(c3c[nH]c4ncccc34)CC2)CC1
growth inhibition [1]: 20%
inhibition [2]: 38%
inhibition [3]: -1%
growth inhibition [4]: 84% (active)
outcome [5]: inactive
outcome [6]: inactive
outcome [7]: inactive
outcome [8]: inactive

O=C(Nc1ccc(Cl)c(C(F)(F)F)c1)N[C@H]1CCN(CCCCCNC(=O)[C@@H]2C[C@H]2c2ccc(Cl)c(Cl)c2)C1
growth inhibition [1]: -2%
inhibition [2]: 39%
inhibition [3]: 0%
growth inhibition [4]: 94% (active)
outcome [5]: inactive
outcome [6]: inactive
outcome [7]: inactive
outcome [8]: inactive

CC(C)CCN1CCCN(Cc2cccc(NC(=O)c3ccc(Cl)c(Cl)c3)c2)CC1
growth inhibition [1]: 13%
inhibition [2]: 35%
inhibition [3]: -1%
growth inhibition [4]: 92% (active)
outcome [5]: inactive
outcome [6]: inactive
outcome [7]: inactive
outcome [8]: inactive

CN1CCN(CCCN(Cc2cccc(-c3ccc(CNC4CCCC4)cc3)c2)C(=O)/C=C/c2ccccc2)CC1
growth inhibition [1]: 96% (active)
inhibition [2]: 62% (active)
inhibition [3]: -2%
growth inhibition [4]: 98% (active)
outcome [5]: inactive
outcome [6]: inactive
outcome [7]: inactive
outcome [8]: inactive

CN1CCC(NCc2ccc(-c3ccc(Cl)cc3)cc2)CC1
growth inhibition [1]: 43%
inhibition [2]: 50% (active)
inhibition [3]: 6%
growth inhibition [4]: 99% (active)
outcome [5]: inactive
outcome [6]: inactive
outcome [7]: inactive
outcome [8]: inactive

C[C@@H]1CCC[C@H](C)N1C[C@@H](O)CNS(=O)(=O)c1cccc(C(F)(F)F)c1
growth inhibition [1]: 2%
inhibition [2]: 4%
inhibition [3]: -4%
growth inhibition [4]: 99% (active)
outcome [5]: inactive
outcome [6]: inactive
outcome [7]: inactive
outcome [8]: inactive

CC(C)(C)c1ccc(CNC(=O)c2cc(CNC3CCNCC3)ccc2O)cc1
growth inhibition [1]: 8%
inhibition [2]: 6%
inhibition [3]: 2%
growth inhibition [4]: 96% (active)
outcome [5]: inactive
outcome [6]: inactive
outcome [7]: inactive
outcome [8]: inactive

Cn1c(NC2CCN(CC3CCN(C(=O)/C=C/c4ccc(Cl)c(Cl)c4)CC3)CC2)nc2ccccc21
growth inhibition [1]: 100% (active)
inhibition [2]: 99% (active)
inhibition [3]: 3%
growth inhibition [4]: 101% (active)
outcome [5]: inactive
outcome [6]: inactive
outcome [7]: inactive
outcome [8]: inactive

CCCNCc1ccc(-c2ccc(CN(Cc3cnc(C)cn3)C(=O)CC#N)cc2)nc1
growth inhibition [1]: -3%
inhibition [2]: 4%
inhibition [3]: 5%
growth inhibition [4]: 92% (active)
outcome [5]: inactive
outcome [6]: inactive
outcome [7]: inactive
outcome [8]: inactive

Cc1ccccc1NC(=O)NC1CCN(CCCCCNC(=O)/C=C/c2ccc(Cl)c(Cl)c2)CC1
growth inhibition [1]: 20%
inhibition [2]: 13%
inhibition [3]: -6%
growth inhibition [4]: 102% (active)
outcome [5]: inactive
outcome [6]: inactive
outcome [7]: inactive
outcome [8]: inactive

O=C(NCc1cc2c(cc1Cl)OCO2)c1ccc(CNC2CCN(Cc3ccccc3)CC2)cc1
growth inhibition [1]: 47%
inhibition [2]: 11%
inhibition [3]: -3%
growth inhibition [4]: 100% (active)
outcome [5]: inactive
outcome [6]: inactive
outcome [7]: inactive
outcome [8]: inactive

c1ccc(-c2ccc(CNCCCNc3nc4ccccc4[nH]3)cc2)cc1
growth inhibition [1]: 0%
inhibition [2]: 20%
inhibition [3]: -4%
growth inhibition [4]: 95% (active)
outcome [5]: inactive
outcome [6]: inactive
outcome [7]: inactive
outcome [8]: inactive

CCCCc1cc(NCc2ccncc2)nc(Nc2ccc(OC)cc2)n1
growth inhibition [1]: 22%
inhibition [2]: 11%
inhibition [3]: 0%
growth inhibition [4]: 93% (active)
outcome [5]: inactive
outcome [6]: inactive
outcome [7]: inactive
outcome [8]: inactive

COc1ccc(-c2cc3nc4c(c(NCCCn5ccnc5)n3n2)CCCC4)cc1
growth inhibition [1]: 74% (active)
inhibition [2]: 5%
inhibition [3]: -2%
growth inhibition [4]: 95% (active)
outcome [5]: inactive
outcome [6]: inactive
outcome [7]: inactive
outcome [8]: inactive

CC(C)(C)c1cc([N+](=O)[O-])cc(C(=O)Nc2ccccc2C(F)(F)F)c1O
growth inhibition [1]: 99% (active)
inhibition [2]: 74% (active)
inhibition [3]: 5%
growth inhibition [4]: 96% (active)
outcome [5]: inactive
outcome [6]: inactive
outcome [7]: inactive
outcome [8]: inactive

CCN(CC)CCN(Cc1ccc(-c2ccc(Cl)s2)cc1)C(=O)Cn1c(CCc2cccc(F)c2F)nc(=O)c2ccccc21
growth inhibition [1]: 27%
inhibition [2]: 24%
inhibition [3]: -4%
growth inhibition [4]: 96% (active)
outcome [5]: inactive
outcome [6]: inactive
outcome [7]: inactive
outcome [8]: inactive

OC(COc1ccccc1-c1nc2ccccc2o1)CN1CCCN(CCc2ccccc2)CC1 (stereo not given)
growth inhibition [1]: 2%
inhibition [2]: 39%
inhibition [3]: -5%
growth inhibition [4]: 97% (active)
outcome [5]: inactive
outcome [6]: inactive
outcome [7]: inactive
outcome [8]: inactive

CN(C)CCOc1ccc(N2CCN(CCCCNC(=O)c3ccc(NC(=O)c4ccc(Cl)cc4)cc3)CC2)cc1
growth inhibition [1]: 98% (active)
inhibition [2]: 13%
inhibition [3]: 0%
growth inhibition [4]: 99% (active)
outcome [5]: inactive
outcome [6]: inactive
outcome [7]: inactive
outcome [8]: inactive

N#Cc1cccc(C(=O)Nc2ccc(-c3cccc(CN4CCCC4)c3)cc2)c1
growth inhibition [1]: 79% (active)
inhibition [2]: 15%
inhibition [3]: 2%
growth inhibition [4]: 101% (active)
outcome [5]: inactive
outcome [6]: inactive
outcome [7]: inactive
outcome [8]: inactive

Reference: PubChem BioAssay
